# PAFAH2 inh – PAFAH2 (human) inhibition; Q99487; recombinant PAFAH2, FP-rhodamine activity probe, fluorescence polarization; inhibition, % at 3.39 µM; hit rate 0.99% among 340,000; AID 492956;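 active = inhibition above the mean over all tested compounds plus 3 SD, cut at about 30% in these data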;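 also: inhibitors block probe labeling of enzyme so polarization drops; 0% = enzyme with DMSO and 100% = wells lacking PAFAH2 protein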
# PAFAH1B3 inh – blocks human PAF acetylhydrolase 1B catalytic subunit 3 | Q15102 | recombinant PAFAH1B3, FP-rhodamine probe, fluorescence polarization | inhibition, % at 3.39 µM | hit rate 0.28% among 340,000;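 active = inhibition above the screen-wide average of all tested compounds plus 3 SD, cut at about 25% in these data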;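 also: 0% = enzyme with DMSO only and 100% = wells lacking PAFAH1B3 protein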
# pPAFAH FP inh – pPAFAH (human) enzyme inhibition; hit rate 1.5% among 330,000; inhibition, % at 3.39 µM; AID 463082; recombinant pPAFAH, FP-rhodamine probe fluorescence polarization;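 active = inhibition above the mean inhibition across the screen plus 3 SD, cut at about 25% in these data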;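 also: inhibitors block binding of the rhodamine activity-based probe so polarization drops; 0% = enzyme with DMSO and 100% = wells lacking pPAFAH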
# Target sequence (Q13093 whole entry, looked up): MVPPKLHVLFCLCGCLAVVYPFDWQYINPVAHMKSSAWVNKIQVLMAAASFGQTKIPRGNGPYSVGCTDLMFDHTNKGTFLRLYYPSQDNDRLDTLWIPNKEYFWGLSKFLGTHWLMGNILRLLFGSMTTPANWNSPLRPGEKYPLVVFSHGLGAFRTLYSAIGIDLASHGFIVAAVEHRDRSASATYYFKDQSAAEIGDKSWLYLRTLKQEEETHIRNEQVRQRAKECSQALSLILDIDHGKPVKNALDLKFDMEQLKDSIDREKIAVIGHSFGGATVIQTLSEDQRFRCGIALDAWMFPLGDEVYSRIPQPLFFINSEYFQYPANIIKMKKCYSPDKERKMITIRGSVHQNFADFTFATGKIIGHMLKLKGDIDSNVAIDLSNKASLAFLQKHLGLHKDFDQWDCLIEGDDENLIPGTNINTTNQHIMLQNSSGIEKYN
# LYPLA1 counter – LYPLA1 (human) inhibition in PME1 counter-screen; AID 2174; recombinant LYPLA1, FP-Rh probe fluorescence polarization; hit rate 0.16% among 320,000; inhibition, % at 5.9 µM; O75608;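 active = inhibition above the mean of all tested compounds plus 3 SD, set per campaign, cut at about 14% in these data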;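 also: inhibitors block serine hydrolase probe labeling of LYPLA1 so polarization falls; 0% = enzyme with DMSO and 100% = wells lacking LYPLA1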
# PAFAH1B2 inh – inhibitors of human PAFAH1B2; AID 492953; inhibition, % at 3.39 µM; hit rate 1.2% among 340,000; recombinant PAFAH1B2, FP-rhodamine activity probe, fluorescence polarization; P68402;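 active = inhibition above the mean of all tested compounds plus 3 SD, cut at about 24% in these data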;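 also: 0% = enzyme with DMSO and 100% = wells lacking PAFAH1B2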
# LYPLA2 inh – blocks human lysophospholipase 2, a PME1 counter-screen | O95372 | recombinant LYPLA2, FP-Rh probe fluorescence polarization | inhibition, % at 5.9 µM | hit rate 0.38% among 320,000;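 active = inhibition above the screen-wide mean plus 3 SD, limit set per campaign, cut at about 26% in these data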;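 also: 0% = LYPLA2 with DMSO and 100% = wells lacking LYPLA2 enzyme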
# PAFAH2 confirm – confirmation of human PAFAH2 inhibitors; shares compounds with PAFAH2 inh; recombinant PAFAH2, FP-rhodamine activity probe, fluorescence polarization; inhibition, % at 3.39 µM; hit rate 65% among 2,300; AID 493030;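 active = mean inhibition over three repeats above a set limit taken from the earlier primary screen, cut at about 30% in these data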;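 also: inhibitor blocks binding of rhodamine activity probe so polarization falls; 0% = enzyme with DMSO and 100% = wells lacking PAFAH2 protein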
# * marks the source's active call; other numbers are inactive results; . = no result shown. The list is not random: actives were taken first. Their share in the collection is about 2.9%.
SMILES,PAFAH2 inh,PAFAH1B3 inh,pPAFAH FP inh,LYPLA1 counter,PAFAH1B2 inh,LYPLA2 inh,PAFAH2 confirm
CC1CCCN(C(=O)C(C)Sc2nc(-c3ccccc3)cc(C(F)(F)F)n2)C1 (stereo unspecified),-4,-1,10,5,7,3,.
CC1CCC(NC(=O)COC(=O)C2CC3CCCC(C2)C3=O)CC1 (stereo unspecified),62*,4,8,2,3,6,48*
Cc1ccc(C(=O)OCC(=O)NC2CCCCCC2)c(C)c1,86*,4,.,.,2,.,78*
CC(C)(C)SCCNS(=O)(=O)c1ccc(C#N)cc1,-4,8,9,-1,19,4,.
CN(C(=O)c1ccccc1C(=O)OCC(=O)Nc1ccc(OC(F)F)cc1)c1ccccc1,65*,3,15,-4,-3,-7,56*
NC(=O)c1ccsc1NC(=O)COC(=O)/C=C/c1ccccc1,9,4,6,-4,6,-6,.
Cc1ccccc1NCc1ccc([N+](=O)[O-])s1,-4,9,9,2,3,3,.
CSc1nc(N)nc2c1ncn2CC(=O)N[C@H](CO)Cc1c[nH]c2ccccc12,38*,-1,3,.,7,.,3
O=C(OC1CCCC1)c1ccc(Cl)cc1Cl,-2,3,.,.,1,.,.
COCc1ccc(-c2c(-c3ccc(OC)cc3)oc(=O)c3cc(OC)c(OC)cc23)cc1,-4,-12,4,.,-4,.,.
COc1ccc(C(=O)NC(=S)Nc2ccc(CN3CCOCC3)cc2)cc1,.,.,9,4,.,10,.
O=C(COC(=O)C1CC1)Nc1ccc([N+](=O)[O-])cc1C(F)(F)F,53*,5,13,-3,-4,4,45*
CC(=O)Oc1ccc2nc(-c3ccc(Br)o3)oc(=O)c2c1,46*,-1,6,2,7,5,45*
O=C(COC(=O)c1ccc(O)cc1)Nc1ccc2c(c1)OCO2,89*,4,11,.,2,.,81*
CN(C)/C=C/C(=O)c1ccc(Cl)cc1,0,1,2,-2,2,0,.
O=C(COC(=O)/C=C/c1ccco1)Nc1ccc(F)cc1Cl,63*,2,1,-4,6,-6,46*
Cc1ccc(S(=O)(=O)NCC(=O)OCc2ccccc2Br)cc1,3,8,13,-2,13,-3,.
Cc1ccc(N=C2NC(=O)/C(=C/c3cccnc3)S2)cc1C,32*,0,5,0,4,8,23
C/C=C/C(=O)OCC(=O)Nc1ccccc1Br,33*,20,3,1,-4,0,20
Cc1ccc(S(=O)(=O)Nc2ccc3c(c2)nc2n3CCN(Cc3ccccc3)C2)cc1,-23,4,6,-4,11,-2,.
COC(=O)c1c(NC(=O)CC2Nc3ccccc3NC2=O)sc(C)c1C (stereo unspecified),9,-2,-8,-7,3,-2,.
CC(C)(C)c1ccc(Cn2nnc3c(=O)[nH]c(C4CCCN(C(=O)Cc5cccs5)C4)nc32)cc1 (stereo unspecified),7,-4,4,1,9,-3,.
CCCc1cc(=O)n2[nH]c(C)c(-c3ccccc3)c2n1,-2,8,2,0,0,3,.
N/C(=N\OC(=O)c1ccccc1Cl)c1cccc([N+](=O)[O-])c1,2,2,0,1,6,4,.
COC(=O)c1nn(-c2ccccc2)c(-c2ccccc2)c1C(=O)c1ccccc1,8,13,4,1,6,1,.
CN(c1ccccc1)S(=O)(=O)c1ccc(C(=O)OCC(=O)N2CCOCC2)cc1,-1,1,6,1,6,0,.
CC/C(=N\Nc1ccnc2cc(Cl)ccc12)c1ccc(O)cc1,-3,9,6,-2,7,2,.
COC(=O)c1c(NC(=S)NNC(=O)c2ccc(Cl)s2)sc(C(=O)N(C)C)c1C,50*,5,10,0,3,1,41*
COc1ccc(NC(=O)c2ccc(-c3nn(C)c(=O)c4ccccc34)cc2)cc1,35*,19,3,-3,0,2,8
CCCCNC(=O)c1onc(CSc2cc(C)cc(C)c2)c1C(=O)O,38*,11,-1,-2,5,1,27

# Screening data as filed in PubChem BioAssay.
